Laboratory results: PubChem BioAssay (Tox21)
“And” between values parts separate entries of the source, which are not always exact repeats. Equal values may be shown once. Records with an inconclusive call do not appear. A structure can be active in one record and inactive in another. The source made the active and inactive calls. Unless noted, calls follow the shape of the dose curve; as a rule, active = well fitted curve in the direction sought with a large enough effect in the repeat runs; inconclusive = weak or mixed curves; inactive = no such curve, though single readings can be large; an effect the other way counts as inactive or inconclusive.

What was measured:
[1] = qHTS RealTime-Glo MT Cell Viability Assay in HEK293 cells - 0 hour (AID 1224880); also: top concentration of the series differs between compounds; nearly all actives have a fitted effect of over 45% in size
Method in brief: (§1)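 600 cells/well were plated with the nonlytic NanoLuc/prosubstrate reagent, pre-incubated 5 h, then given 23 nL of compound in DMSO. Incubation at 37 C for 40 h, with luminescence from viable-cell-reduced substrate read repeatedly from 0 h.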

[2] = A CellTox Green Cytotoxicity Assay to monitor cytotoxicity in HEK293 cells - 32 hour (AID 1224881); also: nearly all actives have a fitted effect of over 40% in size; also: potency is read from the fitted curve at half-maximal effect
Method in brief: (§2)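 HEK293 cells, 600/well, were preincubated 5 hours and then exposed to compounds at 37 C for up to 40 hours. A cell-impermeant cyanine dye staining dead-cell DNA was read by fluorescence at 0, 8, 16, 24, 32 and 40 h time points.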

[3] = A CellTox Green Cytotoxicity Assay to monitor cytotoxicity in HepG2 cells - 0 hour (AID 1224882); also: nearly all actives have a fitted effect of over 35% in size; also: potency is read from the fitted curve at half-maximal effect
Method in brief: (§3)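 HepG2 cells, 600/well, preincubated 5 h with CellTox Green dye, then exposed to Tox21 compounds in DMSO at 37 C for up to 40 h. Dead-cell DNA fluorescence read at the indicated time point.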

[4] = A CellTox Green Cytotoxicity Assay to monitor cytotoxicity in HepG2 cells - 32 hour (AID 1224883); also: nearly all actives have a fitted effect of over 50% in size
Method in brief: as §3

[5] = A CellTox Green Cytotoxicity Assay to monitor cytotoxicity in HEK293 cells - 8 hour (AID 1224884); also: nearly all actives have a fitted effect of over 35% in size; also: potency is read from the fitted curve at half-maximal effect
Method in brief: as §2

[6] = qHTS RealTime-Glo MT Cell Viability Assay in HEK293 cells - 24 hour (AID 1224886); also: nearly all actives have a fitted effect of over 50% in size; also: potency is read from the fitted curve at half-maximal effect
Method in brief: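 Luminescence generated by NanoLuc from substrate produced by living HEK293 cells served as the viability signal. Each value reflects the reading at its stated time point during continuous 40 h compound exposure at 37 C.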

[7] = qHTS RealTime-Glo MT Cell Viability Assay in HEK293 cells - 8 hour (AID 1224887); also: nearly all actives have a fitted effect of over 50% in size; also: potency is read from the fitted curve at half-maximal effect
Method in brief: as §1

[8] = A CellTox Green Cytotoxicity Assay to monitor cytotoxicity in HepG2 cells - 8 hour (AID 1224890); also: nearly all actives have a fitted effect of over 45% in size; also: potency is read from the fitted curve at half-maximal effect
Method in brief: as §3

[9] = qHTS assay to identify small molecule antagonists of the estrogen receptor alpha (ER-alpha) signaling pathway using the BG1 cell line in the presence of 0.1 nM 17-beta-estradiol - cell viability counter screen (AID 1259241); also: nearly all actives have a fitted effect of over 40% in size
Method in brief: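 CellTiter-Fluor read (30 min, 37C) on ER-alpha/ERE-luc VM7Luc4E2 cells; 22 hr compound treatment; agonist 0.1 nM E2 final; same-well multiplex.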

[10] = qHTS assay to identify small molecule antagonists of the androgen receptor (AR) signaling pathway using the MDA cell line in the presence of 0.5 nM R1881 - cell viability counter screen (AID 1259242); also: nearly all actives have a fitted effect of over 45% in size; also: potency is read from the fitted curve at half-maximal effect
Method in brief: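 MDA-kb2 cells (MMTV-luciferase, AR/GR responsive) were treated with compounds plus 0.5 nM R1881 (final) for 16 hr at 37C, 0% CO2. Viability was then read in the same wells as live-cell protease fluorescence (CellTiter-Fluor, 30 min).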

[11] = qHTS assay to identify small molecule HDAC inhibitors (AID 1259364); also: nearly all actives have a fitted effect of over 45% in size; also: potency is read from the fitted curve at half-maximal effect
Method in brief: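 Wild-type HCT-116 cells, plated overnight at 37 C, exposed to compounds 2 hr at 37 C; luminogenic HDAC-Glo substrate then added 30 min at room temperature. Luminescence reports relative endogenous class I/II HDAC activity.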

[12] = qHTS assay to identify small molecule HDAC inhibitors - cell viability counter screen (AID 1259365); also: series mostly up to about 92 µM; nearly all actives have a fitted effect of over 50% in size
Method in brief: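 To flag cytotoxic hits, 1,500 wild-type HCT-116 cells per well, plated the day before, receive test compounds for 2hr at 37 C before CellTiter-Glo reagent and a luminescence read.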

[13] = qHTS assay to identify small molecule agonists of the sonic hedgehog signaling (Shh) pathway - cell viability counter screen (AID 1259366); also: nearly all actives have a fitted effect of over 50% in size; also: potency is read from the fitted curve at half-maximal effect
Method in brief: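 Fluorescence from CellTiter-Fluor reports live cells in this counter screen. NIH/3T3-derived Gli1-Luc reporter cells receive test compounds for 24hr at 37C; reagent goes in at 23hr.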

[14] = qHTS assay to identify small molecule antagonists of the sonic hedgehog signaling (Shh) pathway - cell viability counter screen (AID 1259367); also: nearly all actives have a fitted effect of over 55% in size; also: potency is read from the fitted curve at half-maximal effect
Method in brief: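 Seed 3T3 Gli1-Luc cells at 2,000 per well; incubate 4 hr; add compound in DMSO, then conditioned medium; incubate at 37C with 5% CO2; add CellTiter-Fluor after 23 hr; read fluorescence 1 hr later.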

[15] = qHTS RealTime-Glo MT Cell Viability Assay in HepG2 cells - 16 hour (AID 1224885); also: nearly all actives have a fitted effect of over 50% in size; also: potency is read from the fitted curve at half-maximal effect
Method in brief: (§4)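 Tox21 10K library screened in qHTS format on HepG2 cells carrying RealTime-Glo reagents. Compounds were added after a 5 h preincubation, and the luminescent signal from continuous culture was measured repeatedly during 40 h treatment.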

[16] = A CellTox Green Cytotoxicity Assay to monitor cytotoxicity in HEK293 cells - 16 hour (AID 1224888); also: nearly all actives have a fitted effect of over 35% in size
Method in brief: as §2

[17] = qHTS RealTime-Glo MT Cell Viability Assay in HepG2 cells - 0 hour (AID 1224889); also: nearly all actives have a fitted effect of over 50% in size; also: potency is read from the fitted curve at half-maximal effect
Method in brief: as §4

[18] = qHTS assay to identify small molecule agonists of the sonic hedgehog signaling (Shh) pathway (AID 1259368; calls by dose curve;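 also: NIH/3T3-derived 3T3Gli1-Luc cells carrying a stable Gli1-driven firefly luciferase reporter; series mostly up to about 92 µM; nearly all actives have a fitted effect of over 15% in size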)
Method in brief: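 NIH/3T3-derived 3T3Gli1-Luc cells with stably integrated Gli1-driven firefly luciferase, 2,000 cells/well, compounds added after 4 hr. Incubated 24 hr at 37C, 5% CO2; luminescence read after 30 min with luciferase reagent at room temperature.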

[19] = target: Estrogen receptor (Homo sapiens) (UniProt P03372); test: qHTS assay to identify small molecule antagonists of the estrogen receptor alpha (ER-alpha) signaling pathway using the BG1 cell line in the presence of 0.1 nM 17-beta-estradiol (AID 1259244); also: nearly all actives have a fitted effect of over 50% in size; also: potency is read from the fitted curve at half-maximal effect
Estrogen receptor (Homo sapiens), sequence (P03372 whole entry, looked up): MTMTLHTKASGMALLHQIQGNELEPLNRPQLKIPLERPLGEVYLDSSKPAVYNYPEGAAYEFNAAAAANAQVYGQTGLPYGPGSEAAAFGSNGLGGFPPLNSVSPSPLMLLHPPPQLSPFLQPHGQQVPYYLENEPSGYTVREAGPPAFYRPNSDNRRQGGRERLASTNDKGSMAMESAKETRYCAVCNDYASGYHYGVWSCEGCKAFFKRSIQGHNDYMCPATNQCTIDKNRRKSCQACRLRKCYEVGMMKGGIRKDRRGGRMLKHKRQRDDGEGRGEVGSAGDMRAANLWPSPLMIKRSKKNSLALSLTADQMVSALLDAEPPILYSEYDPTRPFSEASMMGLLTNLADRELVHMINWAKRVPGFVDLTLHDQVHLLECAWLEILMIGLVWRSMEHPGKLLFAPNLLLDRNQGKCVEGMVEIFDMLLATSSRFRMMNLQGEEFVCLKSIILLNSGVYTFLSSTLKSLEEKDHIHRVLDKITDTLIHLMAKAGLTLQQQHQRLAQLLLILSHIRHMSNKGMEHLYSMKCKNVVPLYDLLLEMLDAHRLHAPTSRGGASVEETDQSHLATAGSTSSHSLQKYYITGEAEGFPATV
Method in brief: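 VM7Luc4E2 cells (endogenous full-length ER-alpha, 4×ERE-luciferase), kept 5 days in phenol red-free, charcoal-stripped FBS medium; 4,000 cells/well. Compounds added with 0.1 nM (final) 17beta-estradiol, 22 hr at 37C; luminescence read with ONE-Glo after 30 min.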

[20] = target: Androgen receptor (Homo sapiens) (UniProt P10275); test: qHTS assay to identify small molecule antagonists of the androgen receptor (AR) signaling pathway using the MDA cell line in the presence of 0.5 nM R1881 (AID 1259243); also: nearly all actives have a fitted effect of over 50% in size; also: potency is read from the fitted curve at half-maximal effect
Androgen receptor (Homo sapiens), sequence (P10275 whole entry, looked up): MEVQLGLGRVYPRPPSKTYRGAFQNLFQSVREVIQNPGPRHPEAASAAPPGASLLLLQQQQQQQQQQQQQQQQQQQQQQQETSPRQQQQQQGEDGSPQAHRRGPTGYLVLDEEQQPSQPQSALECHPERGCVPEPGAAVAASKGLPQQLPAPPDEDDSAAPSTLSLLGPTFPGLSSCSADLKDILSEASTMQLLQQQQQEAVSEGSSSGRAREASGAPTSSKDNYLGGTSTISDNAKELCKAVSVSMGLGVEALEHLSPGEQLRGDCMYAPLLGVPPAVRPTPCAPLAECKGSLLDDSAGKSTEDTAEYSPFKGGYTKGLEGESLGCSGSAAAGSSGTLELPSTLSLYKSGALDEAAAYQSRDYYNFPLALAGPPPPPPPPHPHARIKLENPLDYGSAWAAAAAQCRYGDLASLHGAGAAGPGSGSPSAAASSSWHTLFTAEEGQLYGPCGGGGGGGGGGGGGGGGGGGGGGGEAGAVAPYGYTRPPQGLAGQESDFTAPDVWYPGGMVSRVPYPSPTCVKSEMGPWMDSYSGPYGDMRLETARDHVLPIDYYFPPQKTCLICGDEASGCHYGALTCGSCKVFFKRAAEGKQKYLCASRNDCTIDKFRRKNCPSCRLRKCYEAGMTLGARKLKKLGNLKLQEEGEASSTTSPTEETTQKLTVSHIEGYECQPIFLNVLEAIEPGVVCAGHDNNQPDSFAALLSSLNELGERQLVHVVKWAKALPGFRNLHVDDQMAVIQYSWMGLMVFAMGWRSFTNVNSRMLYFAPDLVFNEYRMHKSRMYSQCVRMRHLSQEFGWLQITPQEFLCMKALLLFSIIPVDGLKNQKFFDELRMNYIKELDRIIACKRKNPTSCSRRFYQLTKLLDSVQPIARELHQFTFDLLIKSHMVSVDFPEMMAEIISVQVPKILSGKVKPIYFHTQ
Method in brief: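 MDA-kb2 cells (MMTV-luciferase, responsive to AR and GR) at 3,000/well, rested 5 h at 37C, 0% CO2, then given compounds plus 0.5 nM R1881 (final) for 16 hr. Luciferase read with ONE-Glo after 30 min at room temperature.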

Measured: Potency

Cc1cccc(N)c1N
inactive: [1] | [2] | [3] | [4] | [5] | [6] | [7] | [8] | [9] | [10] | [11] | [12] | [13] | [14]

Oc1cc(Cl)c(Cl)cc1Cl
inactive: [1] | [2] | [3] | [4] | [5] | [15] | [6] | [16] | [17] | [8] | [9] | [10] | [11] | [12] | [13] | [14] | [18]

O=C1C=CC(=O)C=C1
inactive: [1] | [2] | [3] | [4] | [5] | [6] | [7] | [16] | [8] | [9] | [10] | [11] | [12] | [13] | [14] | [18]

CCOc1cc(Oc2ccc(C(F)(F)F)cc2Cl)ccc1[N+](=O)[O-]
inactive: [1] | [2] | [3] | [4] | [5] | [16] | [8] | [9] | [10] | [19] | [11] | [12] | [13] | [14] | [18]

Oc1cc(Cl)ccc1Oc1ccc(Cl)cc1Cl
50.1 µM (active) and inactive: [3] | [5]
31.4 µM (active) and inactive: [13] | [14]
inactive: [1] | [17] | [9] | [11] | [12] | [18]
active: [2] 22.4 µM | [15] 22.4 µM and 23.9 µM | [6] 22.4 µM and 23.9 µM | [7] 35.5 µM and 23.9 µM | [8] 22.4 µM and 16.9 µM | [10] 31.4 µM

NC(=S)Nc1ccccc1
8.86 µM (active) and inactive: [6]
49.8 µM (active) and inactive: [2] | [3] | [5]
55.9 µM (active) and inactive: [8]
inactive: [1] | [15] | [7] | [17] | [9] | [10] | [11] | [12] | [13] | [14] | [18]
27.8 µM (active) and inactive: [19]

COP(=S)(OC)Oc1cc(Cl)c(Cl)cc1Cl
54.1 µM (active) and inactive: [20]
inactive: [1] | [2] | [3] | [5] | [6] | [7] | [16] | [17] | [8] | [9] | [10] | [19] | [11] | [12] | [13] | [14] | [18]

c1ccc(NNc2ccccc2)cc1
active: [2] 24.5 µM | [11] 15.4 µM
inactive and 43.6 µM (active): [17]
inactive: [1] | [3] | [5] | [6] | [7] | [8] | [9] | [10] | [12] | [13] | [14] | [18]

NNC(N)=S
active: [13] 45 µM | [14] 20.1 µM and 61.1 µM
63.5 µM (active) and inactive: [19]
inactive: [1] | [2] | [3] | [5] | [15] | [6] | [7] | [17] | [8] | [9] | [10] | [11] | [12] | [18]

Oc1cc(Cl)ccc1Cl
inactive: [1] | [2] | [3] | [5] | [15] | [6] | [7] | [17] | [8] | [9] | [10] | [12] | [13] | [14] | [18]

Nc1c(Cl)cc([N+](=O)[O-])cc1Cl
inactive: [1] | [2] | [3] | [5] | [15] | [6] | [7] | [16] | [8] | [9] | [10] | [12] | [13] | [14] | [18]
active: [20] 6.9 µM and 27.3 µM
inactive and 27.3 µM (active): [19]

CCOP(=S)(OCC)O/N=C(\C#N)c1ccccc1
inactive: [1] | [2] | [3] | [5] | [15] | [6] | [7] | [16] | [8] | [9] | [10] | [11] | [12] | [13] | [14] | [18]

O=C(O)C(F)(F)C(F)(F)C(F)(F)C(F)(F)C(F)(F)C(F)(F)C(F)(F)F
inactive: [1] | [2] | [3] | [5] | [6] | [7] | [16] | [17] | [8] | [9] | [10] | [12] | [13] | [14] | [18]

CCC(=O)O[C@H]1CC[C@H]2[C@@H]3CCC4=CC(=O)CC[C@]4(C)[C@H]3CC[C@]12C
active: [2] 19.5 µM and 19 µM | [6] 21.9 µM and 23.9 µM | [7] 38.9 µM | [17] 7.76 µM | [8] 43.6 µM
34.7 µM (active) and inactive: [5]
inactive: [3] | [15] | [9] | [10] | [20] | [19] | [11] | [12] | [14] | [18]
